Bioassay records deposited in PubChem BioAssay by several laboratories.
NALP3 yeast inh: NALP3 inhibition in yeast. 0.39% of 330,000 active. inhibition, % at 10 µM. Yeast reconstituted NLRP3/ASC/caspase-1, beta-gal luminescence, 24 h;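 active means inhibition of 50% or more; inactive means inhibition below 50%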;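 further: plate controls were induced DMSO wells for no effect and uninduced yeast grown without galactose for full effect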
SKKanGAS inh: inhibitors of SKKanGAS S. pyogenes growth in kanamycin (SK-promoter or general growth effect); BacTiter-Glo, 6 h; inhibition, % at 7.5 µM; 1.3% of 300,000 active; AID 1662;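 active means mean replicate score, as percent of positive control median, at least 50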;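 further: strain carries kanamycin resistance gene driven by streptokinase promoter and grows in 40 µg/ml kanamycin; loss of luminescence reflects streptokinase promoter inhibition or plain growth inhibition; 0% = median of DMSO wells and 100% = positive control at its reference dose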
TIM10 inh: growth inhibitors of TIM10 yeast strain. 1.4% of 330,000 active. S. cerevisiae TIM10 strain growth, BacTiter-Glo luminescence, 24 h. inhibition, % at 10 µM;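 active means inhibition of 40% or more at the single tested concentration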;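 further: wild-type TIM10 isogenic control strain grown at permissive 25 °C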
NALP1 yeast inh: NALP1 inhibition | 0.61% of 280,000 active | S. cerevisiae NALP1/ASC/caspase-1 growth, X-gal OD620, 72 h | AID 2071 | inhibition, % at 10 µM; in the data active means inhibition mostly above about 24%, no sharp cut-off; inactive means mostly below about 32%
tim23-1 inh: tim23-1 yeast growth inhibition; S. cerevisiae tim23-1 growth, BacTiter-Glo luminescence, 24 h; inhibition, % at 20 µM; 1.3% of 330,000 active; AID 463212;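 active means growth inhibition of the mutant yeast at or above 50%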;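 further: temperature-sensitive mutant grown at 25 °C; plate controls were DMSO-treated mutant yeast for no effect and medium wells lacking yeast for full effect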
tim10-1 inh: growth inhibitors of tim10-1 mutant yeast | S. cerevisiae tim10-1 ts strain growth, BacTiter-Glo, 24 h | AID 463190 | inhibition, % at 20 µM | 2.2% of 330,000 active;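 active means inhibition of at least 40%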;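 further: mutant grown at 25 °C; 0% = DMSO wells with yeast and 100% = wells holding no yeast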
tim10-1 confirm: tim10-1 yeast growth inhibition, confirmed; shares compounds with tim10-1 inh; S. cerevisiae tim10-1 ts strain growth, BacTiter-Glo, 24 h; 56% of 7,400 active; inhibition, % at 20 µM;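 active means inhibition of yeast growth at or above a set limit in either of two repeat tests at 20 µM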;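 further: tim10-1 mutant grown at permissive 25 °C to find synthetic lethal compounds; 0% = DMSO yeast wells and 100% = medium wells without yeast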
tim10 confirm: TIM10 yeast growth inhibition, confirmed. shares compounds with TIM10 inh. S. cerevisiae tim10 strain growth, BacTiter-Glo luminescence, 24 h. inhibition, % at 10 µM. 63% of 4,600 active. AID 463215;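 active means inhibition of yeast growth at or above a set limit in either of two replicates at 10 µM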;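 further: this counterscreen used the strain with wild-type TIM10; 0% = yeast with DMSO and 100% = medium wells lacking yeast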
tim23-1 conf: tim23-1 yeast growth inhibition, confirmed. shares compounds with tim23-1 inh. S. cerevisiae tim23-1 growth, BacTiter-Glo luminescence, 24 h. inhibition, % at 20 µM. 83% of 4,400 active. AID 463218;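 active means inhibition above about 39% in either of two replicate wells at 20 µM, limit read from the data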;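 further: temperature-sensitive tim23-1 mutant grown at 25 °C; 0% = DMSO wells with yeast and 100% = medium wells without yeast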
* marks the source's active call; other numbers are inactive results. This is a sample that favours compounds with a hit; in the whole collection about 4.9% have one here.

Results for O=C(Nc1cc(Cl)cc(Cl)c1)c1cccc(OC(F)F)c1 ?
NALP3 yeast inh: 5; SKKanGAS inh: 10; TIM10 inh: 68*; NALP1 yeast inh: -4; tim23-1 inh: 85*; tim10-1 inh: 79*; tim10-1 confirm: 79*; tim10 confirm: 66*; tim23-1 conf: 72*

Results for O=c1cc(-c2ccccc2)cc(-c2ccccc2)n1O ?
NALP3 yeast inh: 5; SKKanGAS inh: 9; TIM10 inh: 17; tim23-1 inh: 80*; tim10-1 inh: 47*; tim10-1 confirm: 28; tim23-1 conf: 68*

Results for Cc1ccc2c(c1)-n1c(nc3ccc(C)cc3c1=O)C(Cc1ccccc1)NC2=O (configuration not stated) ?
NALP3 yeast inh: 7; TIM10 inh: 6; tim23-1 inh: 5; tim10-1 inh: 9

How did CCCn1c(NC(=O)c2cccc(S(=O)(=O)N3CCCC3)c2)nc2ccccc21 do in these assays?
NALP3 yeast inh: 10; SKKanGAS inh: 64*; TIM10 inh: 40; NALP1 yeast inh: 3; tim23-1 inh: 50*; tim10-1 inh: 41*; tim10-1 confirm: 27; tim23-1 conf: 58*

What do the screens show for `Cc1ccc(C2=N/C(=C\c3ccc(F)cc3)C(=O)N2)cc1`?
NALP3 yeast inh: 30; TIM10 inh: 28; tim23-1 inh: 15; tim10-1 inh: 16

What do the screens show for `CC(C)(C)NC(=O)c1cccc(NC(=O)Cc2cccs2)c1`?
NALP3 yeast inh: 1; SKKanGAS inh: -11; TIM10 inh: -10; NALP1 yeast inh: 2; tim23-1 inh: 8; tim10-1 inh: 11

Results for Cc1ccc(O)c(N=Cc2sc3ccccc3c2Cl)c1 ?
NALP3 yeast inh: 18; SKKanGAS inh: -5; TIM10 inh: 9; NALP1 yeast inh: 21; tim23-1 inh: 18; tim10-1 inh: 17

What do the screens show for `COc1ccc(-c2cc(C(=O)N(C)Cc3cccc(OC)c3OC)c3ccccc3n2)cc1OC`?
NALP3 yeast inh: 2; SKKanGAS inh: 25; TIM10 inh: 50*; NALP1 yeast inh: -1; tim23-1 inh: 70*; tim10-1 inh: 53*; tim10-1 confirm: 64*; tim10 confirm: 50*; tim23-1 conf: 94*

What do the screens show for `CCOC(=O)N1CCN(C(=O)C(NC(=O)c2ccc(C(C)(C)C)cc2)C(C)C)CC1` (configuration not stated)?
NALP3 yeast inh: 4; TIM10 inh: 21; tim23-1 inh: 22; tim10-1 inh: 20

Results for CC(C)Cn1c2c(c(O)c(C(=O)Nc3ncccc3O)c1=O)CCCC2 ?
NALP3 yeast inh: 19; SKKanGAS inh: 89*; TIM10 inh: 50*; NALP1 yeast inh: -14; tim23-1 inh: 55*; tim10-1 inh: 40*; tim10-1 confirm: 43*; tim10 confirm: 57*; tim23-1 conf: 61*

How did C/C(=N\Nc1nc(-c2ccccc2)cs1)c1cccs1 do in these assays?
NALP3 yeast inh: 9; SKKanGAS inh: 10; TIM10 inh: 18; NALP1 yeast inh: 16; tim23-1 inh: 22; tim10-1 inh: 28

How did O=[N+]([O-])c1cncc([N+](=O)[O-])c1Nc1ccccc1Cl do in these assays?
NALP3 yeast inh: -11; SKKanGAS inh: 8; TIM10 inh: 4; NALP1 yeast inh: -2; tim23-1 inh: 57*; tim10-1 inh: 51*; tim10-1 confirm: 43*; tim23-1 conf: 69*

How did O=[N+]([O-])c1cccc(NC(=S)N2CCc3ccccc32)c1 do in these assays?
NALP3 yeast inh: 33; TIM10 inh: 25; NALP1 yeast inh: 16; tim23-1 inh: 51*; tim10-1 inh: 43*; tim10-1 confirm: 32*; tim23-1 conf: 49*

Results for CCCCOC(=O)c1ccc(NC(=S)NC(=O)c2ccco2)cc1 ?
NALP3 yeast inh: 22; SKKanGAS inh: 4; TIM10 inh: 14; NALP1 yeast inh: 8; tim23-1 inh: 18; tim10-1 inh: 19

How did Cc1nn2c(NCCCn3ccnc3)cc(C(C)C)nc2c1-c1ccccc1 do in these assays?
NALP3 yeast inh: 9; SKKanGAS inh: 15; TIM10 inh: 29; NALP1 yeast inh: -5; tim23-1 inh: -10; tim10-1 inh: 23

Results for Cc1ccc(NS(=O)(=O)c2cccc3nsnc23)cc1C ?
NALP3 yeast inh: 1; SKKanGAS inh: 6; TIM10 inh: 26; NALP1 yeast inh: 7; tim23-1 inh: 14; tim10-1 inh: 19

How did O=C(OCC(=O)N1CCC(Cc2ccccc2)CC1)c1ccccc1O do in these assays?
NALP3 yeast inh: 14; TIM10 inh: -20; tim23-1 inh: 7; tim10-1 inh: -36

Results for CC1(C)C2CCC1(CS(=O)(=O)NCc1ccc(Cl)cc1Cl)C(=O)C2 (configuration not stated) ?
NALP3 yeast inh: 20; SKKanGAS inh: 1; TIM10 inh: 21; NALP1 yeast inh: 10; tim23-1 inh: 34; tim10-1 inh: -6

What do the screens show for `O=C(Sc1cccc2cccnc12)c1ccc(F)cc1`?
NALP3 yeast inh: 43; TIM10 inh: 55*; NALP1 yeast inh: -14; tim23-1 inh: 80*; tim10-1 inh: 76*; tim10-1 confirm: 67*; tim10 confirm: 58*; tim23-1 conf: 71*

What do the screens show for `CN(Cc1ccccc1)S(=O)(=O)c1ccccc1Br`?
TIM10 inh: -16; tim23-1 inh: 41; tim10-1 inh: 12

Results for CC(C)(C)OC(=O)N1CCC(c2c(C(=O)N3CCN(C(=O)c4ccco4)CC3)cnn2-c2cccc(Cl)c2)CC1 ?
NALP3 yeast inh: 5; SKKanGAS inh: -9; TIM10 inh: 17; NALP1 yeast inh: 7; tim23-1 inh: 5; tim10-1 inh: 1

How did COc1cc(CNc2ccc(CNc3ncn[nH]3)cc2)ccc1OCc1ccccc1 do in these assays?
NALP3 yeast inh: 23; SKKanGAS inh: 9; TIM10 inh: 27; NALP1 yeast inh: 9; tim23-1 inh: 15; tim10-1 inh: 18

What do the screens show for `CCOC(=O)COc1c(C=O)cc(Br)cc1OC`?
NALP3 yeast inh: 8; SKKanGAS inh: -8; TIM10 inh: 65*; NALP1 yeast inh: -8; tim23-1 inh: 61*; tim10-1 inh: 45*; tim10-1 confirm: 36*; tim10 confirm: 53*; tim23-1 conf: 75*
